Screening data: PubChem, National Center for Advancing Translational Sciences (NCATS)
Most compounds without a hit are left out; they make up all but 1.2% or so of the library.
B2AR arrestin: agonists driving beta-arrestin recruitment to human beta2-adrenergic receptor; Potency, µM (highest dose often 46.1 µM), without a hit: at the highest dose activation, actives largely listed as activators; beta-arrestin recruitment to beta2AR, cell-based reporter; P07550; hit rate 0.02% among 330,000;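 also: 0% = DMSO controls and full agonism = EC100 isoproterenol or metaproterenol; nearly all actives have a fitted effect of over 65% in size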
BRCA1 expr up: increases BRCA1 expression; MCF7-BRCA1-FFLuc reporter, luminescence, 48 h; response scale: scaled: vehicle 0%, 10 µM genistein 100%; Potency, µM (titrated, usually from 46.1 µM), for the others: top-dose activation, actives largely listed as activators; hit rate 1.1% among 380,000; AID 624202; also: nearly all actives have a fitted effect of over 80% in size
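Compounds are tested at multiple concentrations on MCF7 BRCA1-luciferase reporter cells seeded at 2000 per well; after 48 h, a single luminescence end-point is taken and curves fitted to the normalized data.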
Mito fusion act: mitochondrial division inhibition or fusion activation | AID 485298 | Potency, µM (titrated, usually from 46.1 µM), for inactives: at the highest dose growth rescue (activation), hits mostly activators | hit rate 0.23% among 320,000 | S. cerevisiae fusion-defective mutant growth rescue, CellTiterGlo 48 h; also: % of control where 0% means no effect; nearly all actives have a fitted effect of over 45% in size
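Compounds are tested for their ability to restore growth of mitochondrial fusion-defective yeast strains at non-permissive 37C in YPEG medium over 48 hours. Viability is quantified by luciferase luminescence.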
ERG Ets-DNA blk: inhibitors of human ERG Ets domain-DNA interaction | P11308 | fluorescence polarization, His-ERG Ets domain / labelled DNA | Potency, µM (doses to about 76.9 µM), for inactives: at the highest dose FP activity, negative = inhibition, actives largely listed as inhibitors | hit rate 0.028% among 370,000; active = well fitted inhibition curve with a large enough effect in the polarisation, with a control signal flat; inconclusive = small, poorly fitted or top-dose-only effect, or effect the other way, or a change in a side signal; inactive = no such curve, though single readings can be large or run the other way; the % refers to the polarisation;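 also: polarization taken with two DNA probes labelled with fluorescein and Texas red; % of control where 0% means no effect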
Target sequence (P11308 whole entry, looked up, the tested form may be a part): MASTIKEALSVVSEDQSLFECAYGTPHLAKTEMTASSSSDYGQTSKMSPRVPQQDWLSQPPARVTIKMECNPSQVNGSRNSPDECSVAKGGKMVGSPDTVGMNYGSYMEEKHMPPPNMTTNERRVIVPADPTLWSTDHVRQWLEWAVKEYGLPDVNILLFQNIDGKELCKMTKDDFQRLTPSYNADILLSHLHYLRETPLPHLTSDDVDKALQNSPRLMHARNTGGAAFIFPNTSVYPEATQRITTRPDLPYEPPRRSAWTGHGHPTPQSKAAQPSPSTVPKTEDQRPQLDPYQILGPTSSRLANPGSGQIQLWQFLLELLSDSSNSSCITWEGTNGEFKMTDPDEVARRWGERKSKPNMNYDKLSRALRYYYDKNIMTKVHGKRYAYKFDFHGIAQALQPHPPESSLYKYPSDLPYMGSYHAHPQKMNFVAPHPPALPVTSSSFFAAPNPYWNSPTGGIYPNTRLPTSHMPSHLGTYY
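His-tagged ERG Ets domain (1 uM in the protein solution; 300mM KCl, 50mM Tris-HCl, 1mM EDTA, 1mM DTT, pH 7.5) received compound, then a probe mix of 5 nM fluorescein-DNA and 100nM Texas-615-DNA. Fluorescence polarization was read for both dyes.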
The depositor's hits bear a star; ? = inconclusive; nt = no result given; ! = repeats disagree. Unless noted, calls follow the shape of the dose curve; as a rule, active = well fitted curve in the direction sought with a large enough effect; inconclusive = small, poorly fitted or top-dose-only effect, or another doubt; inactive = no such curve, though single readings can be large; an effect the other way counts as inactive or inconclusive. Potency is read from the fitted curve at half-maximal effect.

SMILES	B2AR arrestin	BRCA1 expr up	Mito fusion act	ERG Ets-DNA blk
C=C(C)[C@@H]1C2=CC(C(=O)OC)=C(C[C@@H](C(=C)C)[C@H]3O[C@H]3C3=C[C@H]1OC3=O)O2	nt	-43%	nt	nt
Fc1ccc(N/N=C/c2ccncc2)c(F)c1	0%	14µM*	5%	1%
CCOC(=O)c1ccc(NC(=O)CCCn2c(=O)c3cccn3c3cccnc32)cc1	nt	nt	nt	-10%
O=C(CNC(=O)c1ccccc1F)Nc1ccc2c(c1)CCC2	0%	4µM*	2%	nt
COCCn1c(C)cc(/C=C2/NC(=O)N(c3cccc(Cl)c3)C2=O)c1C	-1%	7.9µM*	2%	11%
COc1cccc(/C=N/Nc2nc(Nc3ccc([N+](=O)[O-])cc3)nc(N3CCCC3)n2)c1O	0%	-54%	4%	8%
Cc1c(Cl)cccc1-n1ncc(C(=O)Nc2ccc3c(c2)OCCO3)c1C1CCN(C(=O)OC(C)(C)C)CC1	nt	nt	nt	0%
O=C(Nc1ccccc1)N1CCC(c2ccccc2)C1 (stereo not drawn)	-1%	3.2µM*	0%	-1%
CC12CCC(O)CC1=CCC1C2CCC2(C)C1CCC21CCC(=O)O1 (stereo not drawn)	-3%	-32%	20µM*	-3%
COCCOC(=O)N1CCN(/[N+]([O-])=N/Oc2ccc([N+](=O)[O-])cc2[N+](=O)[O-])CC1	nt	-66%	nt	nt
N#Cc1c(NC(NC(=O)c2ccco2)C(=O)c2ccccc2)sc2c1CCCC2 (stereo not drawn)	0%	-1%	13µM*	nt
COCCc1nn2c(=O)cc(COC(=O)c3ccc(C(C)(C)C)cc3)nc2s1	nt	nt	nt	1%
COc1ccc(NC(=O)c2ccc(COc3ccccc3)o2)cc1	0%	42%	0%	0%
CC(C)(C)c1ccc(C(=O)N2CCC(NC(=O)c3ccccc3)CC2)cc1	-1%	14%	35µM*	-4%
CC1CCc2c(sc3nnn(Cc4ccccc4Cl)c(=O)c23)C1 (stereo not drawn)	nt	nt	nt	2%
COc1ccc2cc([S+]([O-])Cc3ncc(C)c(OC)c3C)nc2c1	nt	nt	6%	nt
Cc1cc(C)cc(Oc2nc(-c3ccccc3)cc(C)c2S(C)(=O)=O)c1	0%	-56%	-1%	14%
CCCN1CCC(=O)N(CCSc2ccccc2)CC1	-1%	?	1%	-3%
CCOCCCNC(=O)c1ccc(Cn2c(=O)c3cccn3c3cccnc32)cc1	nt	nt	nt	-3%
COc1ccc(N2C(=O)c3ccccc3NC2(C)C)cc1	0%	10µM*	-6%	-1%
O=C(NCc1ccccc1)c1ccc([N+](=O)[O-])cc1	nt	6%	nt	nt
COc1cccc(-c2cn3c(n2)sc2cc(C(=O)NCCCc4ccccc4)ccc23)c1	nt	nt	nt	1%
Cc1cc(Br)ccc1OCc1nnc(-c2ccccc2)o1	nt	13µM*	nt	-19%
Cc1ccc2occ(CC(=O)Nc3ccc(S(=O)(=O)N4CCCC(C)C4)cc3)c2c1 (stereo not drawn)	nt	nt	nt	9%
O=C(O)c1[nH]c2ccccc2c1C(c1ccccc1)c1c(C(=O)O)[nH]c2ccccc12	0%	0%	-1%	4%
SMILES	B2AR arrestin	BRCA1 expr up	Mito fusion act	ERG Ets-DNA blk
COc1ccc(C)cc1NC(=O)c1ccc2c(=O)n3c(nc2c1)CCCCC3	-1%	9%	?	3%
O=C(CCCOc1ccc(Cl)cc1Cl)Nc1ccccc1C(=O)O	0%	6.3µM*	3%	3%
c1ccc(CCCc2nc(-c3ccccn3)no2)cc1	0%	7.1µM*	-6%	nt
CCOC(=O)c1c(C)[nH]c(C(C)=NNC(=O)c2cccs2)c1C	1%	2.8µM*	nt	nt
CCc1ccc(NC(=O)c2cnccn2)cc1	0%	10%	0%	7%
Cn1c(SCC(=O)N/N=C/C=C/c2ccccc2[N+](=O)[O-])nc2ccccc21	0%	-43%	-3%	-3%
CC1(C)Nc2ccccc2C(=O)N1c1ccc(Br)cc1	nt	?	nt	9%
COC(=O)c1c(-c2ccccc2)csc1NC(=O)c1ccco1	0%	5µM*	-2%	nt
CCCn1nnc(NC(=O)c2ccccc2Cl)n1	0%	11µM*	-1%	nt
Cc1cc(C(=O)CSc2nnnn2C)c(C)n1-c1ccc2c(c1)OCCO2	-1%	7.9µM*	3%	0%
CCOCCn1ccc2c(OCC(=O)Nc3cc(C(F)(F)F)ccc3Cl)cccc2c1=O	nt	0%	nt	-1%
O=C(NCC1CCCO1)C(c1ccc(F)cc1)N(CC1CCCO1)C(=O)c1ccc(-c2ccccc2)[nH]1 (stereo not drawn)	0%	-6%	0%	0%
Nc1c(C(=O)NC2CCCCC2)nsc1C(=O)OCC(=O)NC1CCCCC1	0%	-15%	1%	9%
Cc1c(NC(=O)C(C)(C)Oc2ccc(Cl)cc2)cccc1-c1nc2ncccc2o1	nt	-54%	nt	0%
CC(=O)NCCC1CCCCN1C(=O)c1cc(COc2cc(C)ccc2C)on1 (stereo not drawn)	0%	7.1µM*	-3%	-4%
Cc1nn(-c2ccc(Cl)cc2)c(=O)c2ccccc12	0%	54%	-1%	-9%
C=CCn1c(N)c(C(=O)Nc2ccc(C)cc2)sc1=S	-1%	1.3µM*	2%	-2%
CC(CN1CCOCC1)OC(=O)c1ccc2c(c1)OCCO2 (stereo not drawn)	-4%	7.9µM*	-26%	-4%
CCCCOC(=O)Nc1ccc(C(=O)OCCC)cc1	0%	42%	8%	-9%
COc1cc(/C=N/N=C2/NC(=O)C(CC(=O)O)S2)ccc1OCc1ccc(Cl)cc1 (stereo not drawn)	0%	4µM*	9%	-3%
C/C(N)=C(/C#N)C(=O)CSc1nnc(Nc2c(C)cccc2C)s1	0%	-3%	6%	8%
O=C(NCC1CC1)c1cccc2c(-c3ccc(F)c(F)c3)coc12	nt	3.5µM*	nt	nt
O=C(NCc1ccco1)c1cc2c(s1)CCCCC2	0%	11µM*	8%	-8%
COc1cc(C(=S)N2CCCC2)ccc1OCc1ccc(C)cc1	5%	11µM*	-5%	10%
COc1cc(C2CC(=O)Nc3cc4c(cc32)OCCO4)cc(Br)c1OC (stereo not drawn)	nt	nt	nt	0%
SMILES	B2AR arrestin	BRCA1 expr up	Mito fusion act	ERG Ets-DNA blk
O=C(N/N=C/c1cccs1)c1cnccn1	-1%	30%	-4%	-5%
COc1ccc(NC(=O)Nc2ccccc2OC)cc1	0%	14µM*	-1%	nt
COc1cc(OC)cc(C(=O)Nc2nc3ccc(S(C)(=O)=O)cc3s2)c1	0%	5.6µM*	1%	8%
CN(C(=O)Nc1ccc(Cl)c(Cl)c1)c1ccccc1C(=O)O	0%	-15%	18µM*	-4%
O=C(CNC(=O)c1ccc([N+](=O)[O-])cc1)c1ccccc1	-1%	6.3µM*	1%	3%
O=C1/C(=C/c2cccs2)CCC/C1=C\c1cccs1	-1%	-51%	2%	19%
O=C(O)c1ccc(-c2ccc(-c3ccccc3)cc2)s1	-1%	nt	?	nt
O=C(/C=C/c1ccccc1)c1ccc2c(c1)OCCCCO2	0%	2.2µM*	1%	-11%
c1ccc(CCNc2nc3ccccc3s2)cc1	0%	11µM*	8%	3%
Nc1nc(SCc2ccccc2)ns1	-1%	11µM*	3%	-7%
Cc1cc(C(=O)N/N=C/c2cccc([N+](=O)[O-])c2)c(C)n1-c1ccccc1	0%	45%	-1%	-2%
O=C(NCCNC(=O)c1ccc(Br)o1)c1ccc(Br)o1	-2%	-2%	8%	-5%
